# Results from paper PMC4336329 (PLoS ONE, 2015).
# Hit rate of the full screen: of about 310,000 compounds, about 2,200 (0.71%) showed an effect of 50% or more. Effects have a minus sign here. The list comes from a sample in which strong results are over-represented; it also holds similar structures and randomly drawn compounds.
# Target: human ether-à-go-go-related gene (hERG) potassium channel (human, UniProt Q12809)
# Assay: primary screen, population patch clamp on CHO cells stably expressing hERG; higher = less effect of the substance
# Chain of human ether-à-go-go-related gene (hERG) potassium channel (Q12809 whole entry, looked up): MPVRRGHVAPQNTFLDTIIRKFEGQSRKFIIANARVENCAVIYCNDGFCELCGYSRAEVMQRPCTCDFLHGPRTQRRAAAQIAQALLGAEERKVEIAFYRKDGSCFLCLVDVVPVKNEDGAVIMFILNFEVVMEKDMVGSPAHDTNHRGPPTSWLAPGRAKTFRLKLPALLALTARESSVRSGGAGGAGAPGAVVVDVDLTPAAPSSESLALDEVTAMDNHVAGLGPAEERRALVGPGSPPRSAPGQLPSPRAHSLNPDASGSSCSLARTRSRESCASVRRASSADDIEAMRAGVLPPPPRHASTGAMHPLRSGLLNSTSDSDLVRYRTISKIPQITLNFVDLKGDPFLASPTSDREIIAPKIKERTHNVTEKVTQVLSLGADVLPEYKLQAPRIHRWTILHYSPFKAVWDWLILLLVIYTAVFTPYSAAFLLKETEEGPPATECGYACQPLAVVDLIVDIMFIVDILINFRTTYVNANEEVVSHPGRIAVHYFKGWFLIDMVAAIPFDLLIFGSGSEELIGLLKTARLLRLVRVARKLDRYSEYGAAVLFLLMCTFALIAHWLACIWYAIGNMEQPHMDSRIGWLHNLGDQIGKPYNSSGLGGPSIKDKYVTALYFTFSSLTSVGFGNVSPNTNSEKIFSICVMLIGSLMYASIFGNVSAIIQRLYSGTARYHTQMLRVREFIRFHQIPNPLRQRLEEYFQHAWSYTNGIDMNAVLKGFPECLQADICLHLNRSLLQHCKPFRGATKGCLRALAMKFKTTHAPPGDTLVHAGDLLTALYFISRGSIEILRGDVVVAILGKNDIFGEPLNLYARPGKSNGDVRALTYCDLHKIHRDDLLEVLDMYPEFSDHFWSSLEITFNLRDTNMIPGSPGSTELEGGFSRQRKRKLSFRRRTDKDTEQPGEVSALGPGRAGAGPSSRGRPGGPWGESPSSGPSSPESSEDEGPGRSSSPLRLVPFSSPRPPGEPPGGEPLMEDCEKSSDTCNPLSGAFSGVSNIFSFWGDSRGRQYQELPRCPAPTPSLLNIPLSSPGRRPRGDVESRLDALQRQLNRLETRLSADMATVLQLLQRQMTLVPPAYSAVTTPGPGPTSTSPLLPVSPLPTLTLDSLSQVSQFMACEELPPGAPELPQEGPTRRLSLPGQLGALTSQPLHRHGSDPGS
row,SMILES,"hERG current change (%, negative = inhibition) at 1uM [%]"
1,Cc1ccc(CN(c2ccc(C(=O)NCc3cccnc3)cc2)S(C)(=O)=O)cc1,1.51
2,CC1C(=O)C(C)C(c2ccc([N+](=O)[O-])cc2)NC1c1ccc([N+](=O)[O-])cc1 (stereo not shown),-4.32
3,CCOc1ccc(C(=O)N2CCN(C(=O)c3ccco3)CC2)cc1OCC,10.8
4,Cc1ccc(C(=O)C2CCN(CC(=O)NCc3ccc(F)cc3)CC2)cc1,-17.5
5,CC(C)CC(=O)OCC(=O)Nc1ccccc1Sc1ccccc1,11.1
6,CCN1/C(=C/c2ccc3ccccc3[n+]2CCCS(=O)(=O)[O-])C=Cc2cc(C)ccc21,13
7,COc1ccccc1NC(=S)NC1CCCC1,14.8
8,Cc1ccc(C(=O)N/C(=C\c2ccc(-c3ccc(Cl)cc3)o2)C(=O)NCCCN(C)C)cc1,-93.5
9,COc1ccc(NC(=O)c2cc([N+](=O)[O-])ccc2NC(=O)CNCc2ccccn2)c(OC)c1,9.51
10,O=C(N/C(=C\c1ccccc1)C(=O)N1CCCCC1)c1ccc(Br)o1,-0.538
11,O=S(=O)(Nc1nc2ccccc2nc1Cl)c1ccc2c(c1)OCCO2,8.99
12,CC(NC(=O)C(C)N1C(=O)c2cccc([N+](=O)[O-])c2C1=O)c1ccccc1 (stereo not shown),14.9
13,O=C(O)C(=O)O.c1ccc(CN2CCN(CCOCCOc3ccc4c(c3)CCC4)CC2)cc1,11.6
14,Cc1ccc(NC(=O)c2cc(N3C(=O)CCC3=O)ccc2N2CCOCC2)cc1,5.52
15,CCOC(=O)COc1ccc(CCNC(C)=O)cc1,17.8
16,OCC1(CCc2ccccc2)CCN(Cc2c(F)ccc(F)c2F)CC1,7.97
17,CCC1CCCCN1CCCNC(=O)C1CCC(CNS(=O)(=O)c2c(C)cc(C)cc2C)CC1 (stereo not shown),-3.19
18,CCCn1c2ccccc2c2cnn(CC(=O)NCCOC)c(=O)c21,6.19
19,CCn1cc(C(=O)NCCCN2CCCCCC2)c(=O)c2cc(S(=O)(=O)N3CCc4ccccc4C3)ccc21,-24.5
20,O=C(NCc1ccncc1)C(=O)NCC(c1ccco1)N1CCN(c2ccccc2)CC1 (stereo not shown),3.03
21,COc1cccc(N2CCN(C(=O)c3nc4nc(C)cc(C)n4n3)CC2)c1,8.37
22,COc1cccc(NC(=O)C2c3cc(OC)c(OC)cc3C(=O)N(C)C2c2cccnc2)c1 (stereo not shown),1.83
23,COc1ccc(CCC(=O)N2CCN(c3ccc([N+](=O)[O-])cc3)CC2)cc1OC,-76.1

row,SMILES,"hERG current change (%, negative = inhibition) at 1uM [%]"
1,COc1cccc(C2=NOC(C(=O)Nc3ccc4c(c3)OCO4)C2)c1 (stereo not shown),12.7
2,O=C(c1cc2cc([N+](=O)[O-])ccc2oc1=O)N1CCN(C2CCCCC2)CC1,-60.8
3,Cc1ccc(-n2cccn2)c(CN2CCCC(CNC(=O)c3ccc(F)cc3)C2)c1 (stereo not shown),-78.9
4,Cc1nonc1OCCNc1ccc([N+](=O)[O-])cc1,-17.1
5,Cl.Fc1ccc(C(OCCN2CCCC2)c2ccc(F)cc2)cc1,-37.9
6,Fc1ccc(Cn2nnnc2C(c2cccs2)N2CCN(C3CCCCC3)CC2)cc1 (stereo not shown),-51.6
7,COc1ccccc1CNC(=O)C1CCN(S(=O)(=O)c2ccc3c(c2)OCCCO3)CC1,-1.02
8,CSC1=NC2(CC(c3ccccc3)Oc3cc(O)ccc32)CC(C)(C)N1 (stereo not shown),-68.8
9,CC12CC3CC(C)(C1)CC(C(=O)NNC(=O)c1ccncc1)(C3)C2,-7.13
10,O=C(NCCCn1ccnc1)/C(=C/c1ccccc1)NC(=O)c1ccccc1,-47.6
11,Fc1ccc(N/N=C/c2ccc(N3CCOCC3)cc2)c(F)c1,9.29
12,Cc1ccc(C)c(OCC(O)CN2CCC(Cc3ccccc3)CC2)c1.Cl (stereo not shown),-43.1
13,CCN1/C(=C/C=C/C=C/c2sc3ccccc3[n+]2CC)Sc2ccccc21.[I-],-37.5
14,O=C(c1cnn2c(C(F)(F)F)cc(-c3ccco3)nc12)N1CCCc2ccccc21,-1.81
15,Cc1c(CCOC(=O)c2ccc([N+](=O)[O-])cc2)sc[n+]1CC(=O)c1ccccc1.[Br-],-6.66
16,C[C@H]1CN=C(N(C)C)N1CCC1CCCCC1,13.6
17,CC1(C)CC2(CC(c3ccccc3)Oc3cc(O)ccc32)NC(=S)N1 (stereo not shown),6.06
18,CS(=O)(=O)c1ccccc1C(=O)N(CCc1ccccc1)Cc1ccccc1,9.2
19,Cl.OC(COCc1ccccc1)CN1CCCC1 (stereo not shown),1.21
20,C=CCNC(=O)/C(=C\c1ccc(OC)cc1)NC(=O)c1ccc([N+](=O)[O-])cc1,-64.7
21,CSc1nnc(Cc2sc(-c3ccccc3)nc2-c2ccccc2)o1,12.1
22,Cc1oc(-c2cccc(Cl)c2)nc1CN1CCC(C(=O)NC2CC2)CC1,14.6
23,COc1ccccc1/C=C/CN1CCC(Oc2cc(C(=O)NC3CC3)ccc2OC)CC1,-78.3

row,SMILES,"hERG current change (%, negative = inhibition) at 1uM [%]"
1,FCCCOc1ccc(/C=N/OCc2ccc(Cl)cc2Cl)cc1,9.53
2,OC1(Cc2cc(-c3ccccc3)no2)CCN(CCCc2ccccc2)CC1,-55.5
3,c1cncc(COC2CCCN(Cc3nc(-c4cccs4)no3)C2)c1 (stereo not shown),15.7
4,O=C1CS/C(=N/N=C2C3CC4CC(C3)CC2C4)N1,-4.65
5,CCC(C)Sc1nc2c(c(=O)[nH]c(=O)n2C)n1Cc1ccc(Cl)cc1 (stereo not shown),2.15
6,COCc1nc(-c2ccc(-c3ccc(C)cc3)nc2OC)no1,4.81
7,COc1ccc(CNC(=O)CSc2n[nH]c(N)n2)cc1OC,-73.4
8,O=C(CN1CCN(Cc2ccccc2)CC1)Nc1ccc(F)c(F)c1.O=C(O)C(=O)O,-21.9
9,Cc1ccc(C[n+]2c(-c3ccc(C)cc3)cc(-c3ccc(C)cc3)cc2-c2ccc(C)cc2)cc1.[O-][Cl+3]([O-])([O-])[O-],-61.7
10,Brc1ccc(Oc2nnnn2-c2ccccc2)cc1,11
11,Cc1ccccc1NC(=O)CN1CCN(Cc2ccccc2)CC1,1.75
12,Cc1cccc(OCC(=O)N2CCC3(CC2)CC(=O)c2ccccc2O3)c1,-6.58
13,O=C(O)CCC(=O)Nc1sc2c(c1C(=O)NCc1ccccc1)CCCC2,0.699
14,O=C(O)COc1ccc(C(NC(=O)c2c(F)cccc2F)NC(=O)c2c(F)cccc2F)cc1,16.9
15,CNc1c([N+](=O)[O-])cnn1-c1ccccc1Cl,-13.4
16,CCCCCCCCCCOC(=O)Cn1c(COc2ccc(C)cc2)[n+](C)c2ccccc21.[Cl-],-56.5
17,Cc1cc(C)nc(SCc2ccc(C(=O)N/N=C/c3cccc(O)c3O)cc2)n1,10.8
18,Cc1ccc(Cn2c(CN3CC(C)OC(C)C3)nc3c2c(=O)[nH]c(=O)n3C)cc1 (stereo not shown),-3.88
19,O=C(O)C1Nc2ccc(C(F)(F)F)cc2C2OCCC12 (stereo not shown),10.7
20,COc1ccc(CC2(CO)CCN(Cc3cccc(OC)c3OC)CC2)cc1,-17.3
21,COc1cccc(CN(C(=O)CN2C(=O)c3ccccc3S2(=O)=O)C(C(=O)NCC2CCCO2)c2ccco2)c1 (stereo not shown),-50.1
22,C#CCOc1ccc(Br)cc1C(c1c(C)[nH][nH]c1=O)c1c(C)[nH][nH]c1=O,11.6
23,CCOC(=O)c1cnc2c(OC)cccc2c1NCc1cccnc1,-68.1

row,SMILES,"hERG current change (%, negative = inhibition) at 1uM [%]"
1,COc1ccc(S(=O)(=O)NCCc2csc(-c3cccnc3)n2)cc1,-9.72
2,COc1cccc(C(=O)N2CCN(CCCc3ccccc3)CC2)c1OC.O=C(O)C(=O)O,-4.87
3,Cc1c(NC(=O)c2cccc(-c3cc4ccccc4oc3=O)c2)cccc1-c1nc2ncccc2o1,12.7
4,N#Cc1ccccc1OCCCNC1CCCC1.O=C(O)C(=O)O,2.23
5,O=C1c2ccccc2C(=O)c2c1cccc2N1CCCC1,8.54
6,Cc1ccc(C(=O)N[C@@H](C)CN2C3=NC[C@H](C(C)C)N3C[C@H]2Cc2ccc(O)cc2)cc1Br,-34.3
7,COc1ccccc1C(=O)N/C(=C/c1ccc(Br)cc1)C(=O)NCCO,1.21
8,CCOc1cccc2sc(N(CCCN(C)C)C(=O)c3ccc(C(=O)c4ccccc4)cc3)nc12.Cl,-29.5
9,O=C(NCCN1CCCCCC1)c1ccc(CS(=O)(=O)c2ccc(Br)cc2)o1,-37.9
10,N=c1c(C(=O)NCc2ccco2)cc2c(=O)n3ccccc3nc2n1Cc1ccccc1,-81.6
11,Cc1cccc(NC(=S)NCCN(C2CCCCC2)C2CCCC2)c1,-1.59
12,c1csc(CN2CCN(Cc3cccs3)C2c2cccs2)c1,4.62
13,CCN(CC)S(=O)(=O)c1ccc2c(c1)N(CC(=O)Nc1ccc(NC(C)=O)cc1)C(=O)CO2,10.6
14,Cc1cccn2c(=O)c3cc(C(=O)NCc4ccco4)c(=N)n(C4CCCCC4)c3nc12,-84.8
15,c1ccc(CSc2ncnc3c2oc2ccccc23)cc1,9.56
16,CCN(C(=O)/C=C/c1ccc(OC)cc1)C1CCS(=O)(=O)C1 (stereo not shown),-3.05
17,Cc1cc(N2CCCC2)nc2ccc(NC(=S)NCCCOC(C)C)cc12,-78.6
18,CN(CC1CCCN(CCc2ccc(Cl)cc2)C1)C(=O)C(=O)c1ccco1 (stereo not shown),-72.5
19,C#CC[N+]1(CC#Cc2ccc(C)cc2)CCCCC1.[Br-],2.2
20,Cc1ccccc1C(=O)NNC(=S)Nc1cccc(C(F)(F)F)c1,13.2
21,O=c1c([N+](=O)[O-])c(N2CCCC2)c2ccccc2n1-c1ccccc1,4.99
22,Cc1ccc(C(=O)N/C(=C/c2ccc(-c3cccc([N+](=O)[O-])c3)o2)C(=O)NCCCN(C)C)cc1,-73.3
